From PubChem BioAssay (EPA / NIEHS)
Active and inactive are the calls of the source. How the source made its calls: active means hit-call score of the fitted dose curve at least 0.9, where 1 is the maximum; inactive means score below 0.9.

What was measured:
Details in all cases: mRNA level, 48 h; actives raise or lower the signal
[1] = read-out: Heat shock 70 kDa protein 1 (HSPA1A), gene 3303; assay: LTEA_HepaRG_HSPA1A: Life Technologies and Expression Analysis (LTEA) Assay for Heat shock 70 kDa protein 1 (HSPA1A) using HepaRG (AID 2283502)
How it was run: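 Cells were plated and cultured for 48 h, then switched to serum-free induction medium. Chemicals were added at eight half-log concentrations up to 100 uM for 48 h. RNA was then isolated and HSPA1A measured by qRT-PCR with bidirectional curve fitting against DMSO.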

[2] = read-out: 3-Hydroxy-3-Methylglutaryl-CoA Synthase 2 (HMGCS2), HMGCS2 (gene 3158); assay: LTEA_HepaRG_HMGCS2: Life Technologies and Expression Analysis (LTEA) Assay for 3-Hydroxy-3-Methylglutaryl-CoA Synthase 2 (HMGCS2) using HepaRG (AID 2283504)
How it was run: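 Differentiated human HepaRG cells were exposed in duplicate for 48 h in serum-free induction medium to eight concentrations (top 100 uM, half-log steps, 0.5% DMSO). HMGCS2 mRNA was quantified by TaqMan qRT-PCR, normalised to ACTB, GAPDH and POLR2A, then fitted bidirectionally against DMSO.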

HGF (gene 3082) = assay: LTEA_HepaRG_HGF: Life Technologies and Expression Analysis (LTEA) Assay for Hepatocyte Growth Facto (HGF) using HepaRG (AID 2283505)
How it was run: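 Differentiated human HepaRG cells in serum-free induction medium were exposed in duplicate for 48 h to eight concentrations (top 100 uM, half-log steps, 0.5% DMSO). HGF mRNA was quantified by qRT-PCR, normalized to ACTB, GAPDH and POLR2A.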

[3] = read-out: Insulin Like Growth Factor 1 (IGF1), IGF1 (gene 3479); assay: LTEA_HepaRG_IGF1: Life Technologies and Expression Analysis (LTEA) Assay for Insulin Like Growth Factor 1 (IGF1) using HepaRG (AID 2283506)
How it was run: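 Cells are thawed, plated and cultured 48 h, then exposed in duplicate to chemical (highest 100 uM, half-log steps, 0.5% DMSO) for another 48 h. Total RNA is analysed by Fluidigm qRT-PCR for IGF1 expression relative to vehicle.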

[4] = read-out: Insulin-like growth factor-binding protein 1 (IGFBP1), IGFBP1 (gene 3484); assay: LTEA_HepaRG_IGFBP1: Life Technologies and Expression Analysis (LTEA) Assay for Insulin-like growth factor-binding protein 1 (IGFBP1) using HepaRG (AID 2283508)
How it was run: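 Differentiated human HepaRG cells in serum-free induction medium were exposed in duplicate for 48 h to eight concentrations, top 100 uM with half-log dilutions, in 0.5% DMSO. Transcript levels came from qRT-PCR normalised to ACTB, GAPDH and POLR2A, fitted bidirectionally against DMSO.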

[5] = read-out: Interleukin 6 (IL6), IL6 (gene 3569); assay: LTEA_HepaRG_IL6: Life Technologies and Expression Analysis (LTEA) Assay for Interleukin 6 (IL6) using HepaRG (AID 2283509)
How it was run: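 qRT-PCR read-out of IL6 transcript, normalized to three housekeeping genes, after 48 h chemical exposure of HepaRG cells; 8-point half-log series, top 100 uM, 0.5% DMSO vehicle. Bidirectional curve fitting against DMSO baseline.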

[6] = read-out: Interleukin 6 Receptor (IL6R), IL6R (gene 3570); assay: LTEA_HepaRG_IL6R: Life Technologies and Expression Analysis (LTEA) Assay for Interleukin 6 Receptor (IL6R) using HepaRG (AID 2283510);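 on AC50: TaqMan qRT-PCR signal normalized to ACTB GAPDH and POLR2A housekeeping genes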
How it was run: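 Cells were thawed, plated and cultured 48 h, then medium was changed to serum-free induction medium. Chemicals were added in duplicate (100 uM top, half-log steps, 0.5% DMSO) for 48 h. Lysates were analyzed by qRT-PCR for IL6R expression.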

[7] = read-out: Potassium channel subfamily K member 1 (KCNK1), KCNK1 (gene 3775); assay: LTEA_HepaRG_KCNK1: Life Technologies and Expression Analysis (LTEA) Assay for Potassium channel subfamily K member 1 (KCNK1) using HepaRG (AID 2283511)
How it was run: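 HepaRG, 48 h exposure, 8-pt half-log series top 100 uM, 0.5% DMSO vehicle, duplicates. Readout: KCNK1 transcript by qRT-PCR (Fluidigm array), housekeeping-normalized; bidirectional curve fit relative to DMSO baseline.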

[8] = read-out: Keratin 19 (KRT19), KRT19 (gene 3880); assay: LTEA_HepaRG_KRT19: Life Technologies and Expression Analysis (LTEA) Assay for Keratin 19 (KRT19) using HepaRG (AID 2283512)
How it was run: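 Differentiated human HepaRG cells, plated 48 h, were exposed in duplicate for 48 h in serum-free induction medium to eight half-log concentrations up to 100 uM in 0.5% DMSO. KRT19 mRNA was quantified by qRT-PCR, normalized to ACTB, GAPDH and POLR2A, and fitted bidirectionally versus DMSO.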

[9] = read-out: JUN Transcription Factor, JUN (gene 3725); assay: LTEA_HepaRG_JUN: Life Technologies and Expression Analysis (LTEA) Assay for JUN Transcription Factor using HepaRG (AID 2283513)
How it was run: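 Read-out is JUN transcript level by TaqMan qRT-PCR, normalized to ACTB, GAPDH and POLR2A, after 48 h chemical treatment of HepaRG cells. Concentration-response spanned eight half-log points up to 100 uM in 0.5% DMSO.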

[10] = read-out: Lipase C (LIPC), LIPC (gene 3990); assay: LTEA_HepaRG_LIPC: Life Technologies and Expression Analysis (LTEA) Assay for Lipase C (LIPC) using HepaRG (AID 2283514)
How it was run: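 HepaRG, 48 h exposure, 8-pt half-log series from 100 uM in 0.5% DMSO, duplicates. Readout: LIPC mRNA by Fluidigm qRT-PCR, housekeeping-normalized (ACTB/GAPDH/POLR2A). Gain or loss fitted bidirectionally against DMSO baseline.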

[11] = read-out: Lipoprotein lipase (LPL), LPL (gene 4023); assay: LTEA_HepaRG_LPL: Life Technologies and Expression Analysis (LTEA) Assay for Lipoprotein lipase (LPL) using HepaRG (AID 2283515)
How it was run: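 HepaRG, 48 h exposure, 8-pt half-log dilutions from 100 uM, 0.5% DMSO vehicle, duplicates; qRT-PCR (Fluidigm array) of LPL mRNA vs housekeeping genes; bidirectional curve fit relative to DMSO baseline.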

[12] = read-out: MicroRNA 122 (MIR122), gene 406906; assay: LTEA_HepaRG_MIR122: Life Technologies and Expression Analysis (LTEA) Assay for MicroRNA 122 (MIR122) using HepaRG (AID 2283516); further: the transcript read is the microRNA miR-122
How it was run: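 Human liver HepaRG cultures receive test chemicals for 48 h at eight half-log concentrations from 100 uM. Expression is quantified by qRT-PCR with ACTB/GAPDH/POLR2A normalization and fitted bidirectionally against 0.5% DMSO.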

[13] = read-out: matrix metalloproteinase-10 (MMP10), MMP10 (gene 4319); assay: LTEA_HepaRG_MMP10: Life Technologies and Expression Analysis (LTEA) Assay for matrix metalloproteinase-10 (MMP10) using HepaRG (AID 2283517)
How it was run: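 Transcript levels come from Fluidigm qRT-PCR normalized to three housekeeping genes, with curves fitted bidirectionally against 0.5% DMSO. Human HepaRG cells were dosed for 48 hours at concentrations up to 100 uM.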

MYC, MYC (gene 4609) = assay: LTEA_HepaRG_MYC: Life Technologies and Expression Analysis (LTEA) Assay for MYC using HepaRG (AID 2283518)
How it was run: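 Differentiated human HepaRG cells, plated 48 h then switched to serum-free induction medium, were exposed in duplicate for 48 h to 8-point half-log series up to 100 uM in 0.5% DMSO. MYC mRNA measured by qRT-PCR, normalized to ACTB/GAPDH/POLR2A.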

[14] = read-out: matrix metalloproteinase-3 (MMP3), MMP3 (gene 4314); assay: LTEA_HepaRG_MMP3: Life Technologies and Expression Analysis (LTEA) Assay for matrix metalloproteinase-3 (MMP3) using HepaRG (AID 2283519)
How it was run: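 qRT-PCR read-out of MMP3 mRNA (normalised to three housekeeping genes) in HepaRG liver cells after 48 h chemical exposure; 8-point half-log series, top 100 uM, 0.5% DMSO vehicle. Bidirectional curve fitting against DMSO baseline.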

[15] = read-out: Paternally Expressed 10 (PEG10), PEG10 (gene 23089); assay: LTEA_HepaRG_PEG10: Life Technologies and Expression Analysis (LTEA) Assay for Paternally Expressed 10 (PEG10) using HepaRG (AID 2283520);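 on AC50: PEG10 transcript by qRT-PCR normalised to ACTB GAPDH and POLR2A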
How it was run: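 Human HepaRG cultures are dosed for 48 h across an eight-point half-log series starting at 100 uM, with 0.5% DMSO as vehicle and baseline. Gain or loss of PEG10 transcript is measured by qRT-PCR and fitted in both directions.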

[16] = read-out: Nuclear factor NF-kappa-B p105 subunit (Homo sapiens) (UniProt P19838); assay: LTEA_HepaRG_NFKB1: Life Technologies and Expression Analysis (LTEA) Assay for Nuclear Factor Kappa B Subunit 1 (NFKB1) using HepaRG (AID 2283521)
How it was run: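 NFKB1 transcript was measured by TaqMan qRT-PCR on Fluidigm arrays, normalised to three housekeeping genes and fitted in both directions against 0.5% DMSO. HepaRG cells were dosed in duplicate for 48 h in serum-free induction medium, eight half-log steps from 100 uM.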

[17] = read-out: Intercellular Adhesion Molecule 1 (ICAM1), ICAM1 (gene 3383); assay: LTEA_HepaRG_ICAM1: Life Technologies and Expression Analysis (LTEA) Assay for Intercellular Adhesion Molecule 1 (ICAM1) using HepaRG (AID 2283507)
How it was run: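 Differentiated HepaRG cells in serum-free induction medium were exposed in duplicate for 48 h to eight half-log concentrations up to 100 uM in 0.5% DMSO. Transcript levels were measured by qRT-PCR normalized to ACTB, GAPDH and POLR2A; bidirectional fits relative to DMSO.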

[18] = read-out: Hypoxia-inducible factor 1-alpha (Homo sapiens) (UniProt Q16665); assay: LTEA_HepaRG_HIF1A: Life Technologies and Expression Analysis (LTEA) Assay for Hypoxia-inducible factor 1 (HIF1A) Trancription factor using HepaRG (AID 2283503)
How it was run: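 HIF1A transcript level read by qRT-PCR (ACTB, GAPDH, POLR2A normalization) after 48 h chemical exposure of HepaRG cultures. Eight half-log concentrations, top 100 uM, 0.5% DMSO vehicle, duplicates; bidirectional curve fit against DMSO baseline.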

Measured: AC50

Sequence of Nuclear factor NF-kappa-B p105 subunit (Homo sapiens) (P19838 whole entry, looked up): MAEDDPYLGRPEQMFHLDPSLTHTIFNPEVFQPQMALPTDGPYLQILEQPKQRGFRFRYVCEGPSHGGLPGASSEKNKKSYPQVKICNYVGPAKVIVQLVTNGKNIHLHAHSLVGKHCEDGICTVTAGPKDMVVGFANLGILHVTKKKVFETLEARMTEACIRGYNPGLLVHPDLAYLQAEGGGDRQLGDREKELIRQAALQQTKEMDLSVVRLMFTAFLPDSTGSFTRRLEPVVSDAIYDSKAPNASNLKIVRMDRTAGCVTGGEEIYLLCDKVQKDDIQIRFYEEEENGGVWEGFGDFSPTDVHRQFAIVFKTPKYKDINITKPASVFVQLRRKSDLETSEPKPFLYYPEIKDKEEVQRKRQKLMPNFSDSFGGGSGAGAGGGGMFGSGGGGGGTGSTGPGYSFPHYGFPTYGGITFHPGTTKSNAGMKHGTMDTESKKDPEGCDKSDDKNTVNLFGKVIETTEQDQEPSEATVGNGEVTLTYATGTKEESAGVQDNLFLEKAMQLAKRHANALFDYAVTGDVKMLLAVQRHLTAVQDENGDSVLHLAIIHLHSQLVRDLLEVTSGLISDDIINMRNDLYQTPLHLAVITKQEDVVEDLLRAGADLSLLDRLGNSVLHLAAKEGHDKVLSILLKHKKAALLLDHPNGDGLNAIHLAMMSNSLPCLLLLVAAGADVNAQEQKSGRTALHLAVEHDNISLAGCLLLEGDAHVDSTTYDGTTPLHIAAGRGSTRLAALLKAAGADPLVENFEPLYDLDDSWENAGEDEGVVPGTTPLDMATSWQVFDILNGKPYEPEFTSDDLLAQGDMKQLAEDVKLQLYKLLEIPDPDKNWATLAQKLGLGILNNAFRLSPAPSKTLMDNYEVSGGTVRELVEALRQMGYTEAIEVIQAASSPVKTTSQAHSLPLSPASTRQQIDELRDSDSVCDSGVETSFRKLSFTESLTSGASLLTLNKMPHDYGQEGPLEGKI
Sequence of Hypoxia-inducible factor 1-alpha (Homo sapiens) (Q16665 whole entry, looked up): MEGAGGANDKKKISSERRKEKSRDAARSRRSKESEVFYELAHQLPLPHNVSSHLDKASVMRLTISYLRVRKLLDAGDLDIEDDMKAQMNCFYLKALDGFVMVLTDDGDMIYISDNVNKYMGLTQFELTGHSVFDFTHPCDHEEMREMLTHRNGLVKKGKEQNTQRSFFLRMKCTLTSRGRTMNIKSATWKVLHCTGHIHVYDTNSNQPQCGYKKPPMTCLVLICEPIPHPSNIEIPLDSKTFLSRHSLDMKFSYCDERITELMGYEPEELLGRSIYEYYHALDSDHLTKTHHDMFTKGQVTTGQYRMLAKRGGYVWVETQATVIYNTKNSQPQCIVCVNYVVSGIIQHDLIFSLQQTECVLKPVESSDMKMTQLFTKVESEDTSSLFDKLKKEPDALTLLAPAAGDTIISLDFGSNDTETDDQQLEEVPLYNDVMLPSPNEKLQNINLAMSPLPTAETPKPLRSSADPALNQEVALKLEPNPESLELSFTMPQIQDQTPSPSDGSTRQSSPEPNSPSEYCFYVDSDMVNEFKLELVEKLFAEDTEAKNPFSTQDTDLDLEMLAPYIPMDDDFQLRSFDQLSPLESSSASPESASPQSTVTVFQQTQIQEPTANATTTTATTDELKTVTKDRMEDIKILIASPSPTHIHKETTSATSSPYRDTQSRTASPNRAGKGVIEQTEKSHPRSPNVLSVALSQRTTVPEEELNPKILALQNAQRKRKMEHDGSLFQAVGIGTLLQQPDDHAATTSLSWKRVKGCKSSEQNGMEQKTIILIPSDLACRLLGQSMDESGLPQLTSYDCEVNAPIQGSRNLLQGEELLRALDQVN

CC1(C)NC(=O)N(c2ccc([N+](=O)[O-])c(C(F)(F)F)c2)C1=O
inactive: [1] | HGF (gene 3082) | [6] | [7] | [9] | [13] | [14]
active: [2] 76.6 µM | [3] 69.2 µM | [4] 90.2 µM | [5] 83.7 µM | [8] 67.8 µM | [10] 89.7 µM | [11] 76.2 µM | [12] 80.9 µM | MYC, MYC (gene 4609) 81.8 µM | [15] 15.7 µM

Cc1cn([C@H]2C[C@H](N=[N+]=[N-])[C@@H](CO)O2)c(=O)[nH]c1=O
inactive: [1] | [2] | HGF (gene 3082) | [3] | [5] | [6] | [7] | [8] | [9] | [10] | [11] | [12] | [13] | MYC, MYC (gene 4609) | [14] | [15] | [16]

O=C(O)Cc1cc(I)c(Oc2ccc(O)c(I)c2)c(I)c1
active: [1] 79.7 µM | [2] 77.1 µM | HGF (gene 3082) 66.8 µM | [3] 93.7 µM | [17] 64.4 µM | [5] 80.4 µM | [6] 42.7 µM | [7] 64.3 µM | [8] 0.631 µM | [9] 80.7 µM | [10] 88.5 µM | [11] 65.7 µM | [13] 81 µM | MYC, MYC (gene 4609) 91.3 µM | [15] 0.558 µM | [16] 71.8 µM
inactive: [12] | [14]

CCN(Cc1cccc(S(=O)(=O)O)c1)c1ccc(C(=C2C=CC(=[N+](CC)Cc3cccc(S(=O)(=O)O)c3)C=C2)c2ccccc2S(=O)(=O)[O-])cc1
inactive: [1] | [18] | [2] | HGF (gene 3082) | [3] | [5] | [6] | [7] | [8] | [9] | [10] | [11] | [12] | [13] | MYC, MYC (gene 4609) | [14] | [15] | [16]

CCCCOC(=O)CC(CC(=O)OCCCC)(OC(C)=O)C(=O)OCCCC
inactive: [1] | [18] | [2] | HGF (gene 3082) | [3] | [4] | [5] | [6] | [7] | [8] | [9] | [10] | [11] | [12] | [13] | MYC, MYC (gene 4609) | [14] | [15] | [16]

CC(=O)N1CCN(c2ccc(OC[C@H]3CO[C@](Cn4ccnc4)(c4ccc(Cl)cc4Cl)O3)cc2)CC1
inactive: [16]
active: [1] 79.5 µM | [2] 12.4 µM | [3] 12.4 µM | [5] 31.2 µM | [6] 13.9 µM | [8] 12.2 µM | [9] 50 µM | [10] 18.3 µM | [11] 86.3 µM | [12] 13.3 µM | [13] 16.7 µM | MYC, MYC (gene 4609) 15.4 µM | [14] 24 µM | [15] 42.5 µM
